ATXN viability: Viability Counterscreen for Primary qHTS for Inhibitors of ATXN expression | AID 651635, 2014 | S2 cells (HEK-293 line with an ATXN2-luciferase reporter) viability, CellTiter-Fluor protease fluorescence, 24 h | 400,000 compounds, 0.49% hits | Potency, µM (top dose mostly 56.7 µM), usual class: cytotoxic; further: potency means the concentration at half of the fitted maximal effect; nearly all actives have a fitted effect of over 40% in size
HepG2 tox-1: qHTS for Inhibitors of TGF-b: Cytotox Counterscreen; Potency, µM (titrated, usually from 46.1 µM), for the others: top-dose activity change, negative = cytotoxicity, most hits filed as cytotoxic; 410,000 compounds, 0.76% hits; HepG2 CAGA-GFP viability, ATP luminescence, 18 h; AID 588856, 2011; further: potency means the concentration at half of the fitted maximal effect
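CellTiter-Glo luminescence gave cytotoxicity after 18 hours at 37 degrees C. The cells were HepG2 CAGA-GFP in 1% FBS DMEM, stimulated with 500 pg/mL TGF-beta after compound addition. %Activity was normalised to no-cell wells (complete cell-killing) and DMSO (no toxicity), and curves were fitted and classified.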
uPA generation: qHTS for Inhibitors of Cell Surface uPA Generation; cell surface uPA generation assay, qHTS; Potency, µM (top dose mostly 38.3 µM), for inactives: at the highest dose activity change, negative = inhibition, most hits filed as inhibitors; 330,000 compounds, 0.31% hits; AID 540303, 2011; active means well fitted inhibition curve with a large enough effect; inconclusive means small, poorly fitted or top-dose-only effect; inactive means no such curve, though single readings can be large or run the other way; tested in mouse RAW 264.7 cells; further: potency means the concentration at half of the fitted maximal effect; on the % scale 0 is the no-effect control and ±100 the full control effect; nearly all actives have a fitted effect of over 55% in size
ATXN2 expr inh: Primary qHTS for Inhibitors of ATXN expression; HEK-293 ATXN2-luciferase reporter, luminescence, 24 h; Potency, µM (titrated, usually from 57 µM), for the others: at the highest dose activity change, negative = inhibition, actives largely listed as inhibitors; 360,000 compounds, 0.72% hits; further: potency means the concentration at half of the fitted maximal effect; on the % scale 0 is the no-effect control and ±100 the full control effect; nearly all actives have a fitted effect of over 55% in size
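qHTS (up to 57 uM final) was run with 24 h compound exposure of reporter cells at 37 °C. Each well was multiplexed: SteadyGlo luminescence measured ATXN2-luciferase expression after a fluorogenic Gly-Phe-AFC viability readout (25 uM final).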
Giardia kill: Small Molecules that selectively kill Giardia lamblia: qHTS; Giardia lamblia trophozoite viability; activity change, % at 7.66 µM, hits read low; 340,000 compounds, 0.15% hits; AID 540267, 2011; in the data active means activity change below about -80%; inconclusive means between about -30% and that limit;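 further: parasites exposed to compound for two days anaerobically before the ATP read; on the % scale 0 is the no-effect control and ±100 the full control effect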
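Each well holds 100 Giardia trophozoites and compound. After two days (48 hrs) at 37 deg C in anaerobic conditions, ATP is quantified by luminescence.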
TGFb SMAD3 inh: qHTS for Inhibitors of TGF-b; HepG2 CAGA-GFP TGF-b/SMAD3 reporter, GFP fluorescence, 18 h; TGF-beta stimulated, 500 pg/mL final; Potency, µM (series often up to 46.1 µM), for the others: top-dose activity, negative = inhibition, usual class: inhibitors; 410,000 compounds, 1.2% hits; further: potency means the concentration at half of the fitted maximal effect; on the % scale 0 is the no-effect control and ±100 the full control effect; nearly all actives have a fitted effect of over 65% in size
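HEPG2 CAGA-GFP cells (1000/well, DMEM with 1% FBS) were pre-incubated 2 h at 37 degrees C, given compound by pin tool, then stimulated with TGF-beta at 500 pg/mL final for 18 h before per-cell GFP fluorescence imaging.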
TGFb confirm: qHTS for Inhibitors of TGF-b: Confirmation of Cherry Picks; shares compounds with TGFb SMAD3 inh; HepG2 CAGA-GFP TGF-b reporter, GFP fluorescence, 18 h; cells stimulated with TGF-beta, 500 pg/mL; Potency, µM (titrated, usually from 46.1 µM), without a hit: at the top dose activity, negative = inhibition, most hits filed as inhibitors; 1,600 compounds, 63% hits; AID 720534, 2013; further: potency means the concentration at half of the fitted maximal effect; on the % scale 0 is the no-effect control and ±100 the full control effect; nearly all actives have a fitted effect of over 65% in size
HepG2 tox-2: qHTS for Inhibitors of TGF-b: Cytotox Counterscreen for Cherry Picks | shares compounds with TGFb SMAD3 inh | HepG2 CAGA-GFP viability, ATP luminescence, 18 h; cells stimulated with TGF-beta, 500 pg/mL | Potency, µM (highest dose often 46.1 µM), for inactives: at the top dose activity, negative = cytotoxicity, most hits filed as inhibitors | 1,600 compounds, 27% hits | AID 720535, 2013; further: potency means the concentration at half of the fitted maximal effect; on the % scale 0 is the no-effect control and ±100 the full control effect; nearly all actives have a fitted effect of over 70% in size
TGFb CCL64 inh: qHTS for Inhibitors of TGF-b: CCL64 Cells Orthogonal Assay for Cherry Picks | shares compounds with TGFb SMAD3 inh | CCL64 CAGA-GFP reporter, TGF-b stimulated, GFP fluorescence, 18 h | Potency, µM (titrated, usually from 46.1 µM), without a hit: at the highest dose activity, negative = inhibition, actives largely listed as inhibitors | 1,600 compounds, 41% hits; further: potency means the concentration at half of the fitted maximal effect; nearly all actives have a fitted effect of over 65% in size
COP TGFb inh: qHTS for Inhibitors of TGF-b: Hit Validation in HepG2 Cells using COP promoter; AID 720537, 2013; HepG2 COP-GFP TGF-b reporter, GFP fluorescence, 18 h; cells stimulated by added recombinant TGF-beta; shares compounds with TGFb SMAD3 inh; 1,600 compounds, 3% hits; Potency, µM (highest dose often 46.1 µM), inactives show at the top dose activity, negative = inhibition, usual class: inhibitors; further: potency means the concentration at half of the fitted maximal effect; nearly all actives have a fitted effect of over 70% in size
* = called active by the depositor; i = inactive; ? = inconclusive; . = not tested or not shown; [ ] = dose if it differs, or a comment. The list is not random: actives were taken first. Their share in the collection is about 2.6%. Unless noted, the call rests on the fitted dose curve; in most records, active means well fitted curve in the direction sought with a large enough effect; inconclusive means small, poorly fitted or top-dose-only effect, or another doubt; inactive means no such curve, though single readings can be large; an effect the other way counts as inactive or inconclusive.

SMILES | ATXN viability | HepG2 tox-1 | uPA generation | ATXN2 expr inh | Giardia kill | TGFb SMAD3 inh | TGFb confirm | HepG2 tox-2 | TGFb CCL64 inh | COP TGFb inh
COc1cc(/C=C(\C#N)c2nc3ccccc3[nH]2)cc(Br)c1OCc1ccccc1 | . | -28.9% | 5.4% | ? | -6.3 | 11.2µM* | ? | ? | -19.3% | 21.6%
CO[C@H]1[C@H](NC(=O)c2ccco2)c2ccccc2C12CCN(Cc1cnc(N(C)C)s1)CC2 | i | . | . | . | . | . | . | . | . | .
COC(=O)c1c(NC(NC(C)=O)C(Cl)(Cl)Cl)sc2c1CCCC2 (stereo not drawn) | i | -26.0% | 5.5% | -13.9% | 6.4 | 12.6µM* | 14.6µM* | -22.3% | 16.4µM* | 4.2%
COc1ccccc1/C=C/C(=O)N1CCc2cc(OC)c(OC)cc2C1C (stereo not drawn) | i | -18.7% | -5.7% | -24.2% | -3.4 | 14.1µM* | 11.6µM* | ? | -23.6% | 45.2%
C=CCn1c(SC(C)C#N)nc2ccccc2c1=O (stereo not drawn) | . | 6.6% | . | . | 8.1 | 18.8% | . | . | . | .
O=C(CCCOc1ccc(Cl)cc1Cl)N/N=C/c1ccccc1 | i | -58.2% | 1.1% | 8.0% | 6.5 | ? | . | . | . | .
CCCN(CCC)Cc1c(C(=O)N/N=C/C(C)=C\c2ccco2)nnn1-c1nonc1N | . | -14.8% | -5.4% | ? | 4.5 | 7.94µM* | 5.17µM* | ? | ? | 26.5%
CC[C@@H](C)[C@H](NC(=O)OC(C)(C)C)c1nnc(S(=O)(=O)Cc2cc(C)ccc2C)o1 | . | -94.5% | -14.8% | ? | 6.7 | ? | . | . | . | .
CN(C)c1ccc(/C=C/c2ccc3cc(F)ccc3n2)cc1 | . | -21.0% | . | . | . | 0.3% | . | . | . | .
CC1CCCC(C)N1C(=O)Cn1cc(/C=C2/C(=O)Nc3ccccc32)c2ccccc21 (stereo not drawn) | ? | -16.8% | -0.5% | ? | -4.8 | 6.31µM* | ? | -20.9% | ? | 2.1%
Cc1ccnc(NC(=S)N2CCN(c3cccc(C(F)(F)F)c3)CC2)c1 | ? | -22.5% | -2.2% | ? | -15.2 | 12.6µM* | 7.31µM* | 13µM* | -15.1% | 30.3%
COc1cc(C2Oc3ccccc3C=C2[N+](=O)[O-])cc(OC)c1OC (stereo not drawn) | 15.8µM* | 5.62µM* | ? | . | ? | 3.16µM* | 20.6µM* | 18.4µM* | 4.11µM* | ?
Cn1cnc([N+](=O)[O-])c1Sc1nc(N)nc2c1ncn2C1OC(CO)C(O)C1O (stereo not drawn) | ? | -45.6% | -8.3% | -33.2% | -9.6 | 2µM* | 2.91µM* | 0.92µM* | 3.1% | 65.0%
O=C(NC(=S)Nc1ccc([N+](=O)[O-])cc1O)C1CCCCC1 | i | -35.7% | -10.2% | 2.9% | 13.3 | 11.2µM* | 16.4µM* | ? | 19.3% | 27.8%
CN(C)c1ncnc2c1ncn2C1OC(CO)C(O)C1O (stereo not drawn) | ? | -69.3% | -13.3% | 58.7% | -6.7 | 0.631µM* | 0.651µM* | 5.8µM* | ? | 5.3%
CC(=Nc1ccccc1)C1=C(O)C(Cc2ccccc2)NC1=O (stereo not drawn) | ? | 0.8% | -9.3% | 21.4% | -3.4 | ? | ? | -7.0% | 3.26µM* | -17.0%
CCn1c(-c2cccc(OC)c2)nc2cc(NC(C)=O)cc(C(=O)N3CCCC(C(C)=O)C3)c21 (stereo not drawn) | i | . | . | . | . | . | . | . | . | .
C[C@@H]1CC[C@]2(C(=O)O[C@@H]3O[C@H](CO)[C@@H](O)[C@H](O)[C@H]3O)CC[C@]3(C)C(=CCC4[C@@]5(C)CC[C@H](O[C@@H]6OC[C@H](O)[C@H](O[C@@H]7O[C@H](CO)[C@@H](O)[C@H](O)[C@H]7O)[C@H]6O)C(C)(C)C5CC[C@]43C)C2[C@]1(C)O (stereo partly drawn) | i | 4.1% | 14.5% | -5.8% | -9.7 | 35.1% | . | . | . | .
Cc1cccc(NC(=O)C2CCN(c3ncnc4c3nc3n4CCCCC3)CC2)n1 | i | 1.7% | 10.4% | -11.6% | -16.4 | -12.0% | . | . | . | .
O=C(CN1C2CCCC1CC(NC(=O)C1CCCCC1)C2)Nc1ccccc1C(F)(F)F (stereo not drawn) | ? | -13.3% | 1.3% | ? | -4.6 | ? | 18.4µM* | ? | ? | -2.7%
CN(C)c1ccc(N=Nc2ccc(S(=O)(=O)O)cc2)cc1 | . | -5.0% | . | . | . | -9.5% | . | . | . | .
CCOc1ccc(CN2CCN(C(=O)c3cccc4ccccc34)CC2)cc1 | i | -40.7% | 2.8% | ? | 7.9 | ? | 9.2µM* | ? | 3.0% | 1.8%
N#CC(c1cccc(Cl)c1)c1ccc2c(C(F)(F)F)cc(C(F)(F)F)nc2n1 (stereo not drawn) | 5.62µM* | -48.7% | -11.1% | 2.51µM* | -12.9 | 1.26µM* | 0.366µM* | 1.3µM* | 1.16µM* | 15.5%
Cn1c(-c2ccccc2)cc(=O)cc1-c1ccccc1 | i | -1.3% | . | . | . | 22.1% | . | . | . | .
CNC(=S)N/N=C/c1cc(C)n(-c2ccc(Cl)c(Cl)c2)c1C | i | -3.1% | -2.2% | 0.3% | -3.9 | 12.6µM* | 20.6µM* | ? | ? | 33.7%

Source: PubChem BioAssay
